TrxR1 substrate – substrates of rat thioredoxin reductase 1; O89049; purified TrxR1 substrate turnover, NADPH consumption readout; Potency, µM (doses to about 114 µM), for inactives: top-dose activity change, negative = substrate turnover; 0.01% of 390,000 active; also: nearly all actives have a fitted effect of over 50% in size
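Rat TrxR1, dispensed at 90 nM, was prereduced with 400 uM NADPH (final) for 5 min at ~22 deg C, then incubated with compound 15 min before 400 uM selenite. A first-read NADPH fluorescence drop versus no-compound background flagged substrates.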
mIDH1 inhibitor – human IDH1 R132H inhibition. 0.093% of 390,000 active. Potency, µM (top dose mostly 76.6 µM), for the others: top-dose activity change, negative = inhibition, actives largely listed as inhibitors. IDH1-R132H enzyme, NADPH consumption, diaphorase/resazurin fluorescence. O75874; also: nearly all actives have a fitted effect of over 65% in size
Target sequence (O75874 whole entry R132H, stated change not applied): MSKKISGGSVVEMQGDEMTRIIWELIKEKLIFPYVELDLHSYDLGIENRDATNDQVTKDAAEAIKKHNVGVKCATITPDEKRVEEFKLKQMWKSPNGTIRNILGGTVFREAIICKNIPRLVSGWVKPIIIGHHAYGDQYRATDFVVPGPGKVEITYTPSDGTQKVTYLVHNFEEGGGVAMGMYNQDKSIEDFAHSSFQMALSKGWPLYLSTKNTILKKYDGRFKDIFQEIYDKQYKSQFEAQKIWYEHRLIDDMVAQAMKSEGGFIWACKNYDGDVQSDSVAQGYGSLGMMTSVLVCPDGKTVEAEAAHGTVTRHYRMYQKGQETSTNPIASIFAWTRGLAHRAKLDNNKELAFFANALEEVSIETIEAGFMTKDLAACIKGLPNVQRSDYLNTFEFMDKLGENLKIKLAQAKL
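IDH1-R132H (0.5 ug/mL dispensed) in pH 7.5 Tris buffer was preincubated 30 min with compound, then given a substrate mix of 0.016 mM NADPH and 2 mM alpha-KG for 80 min at room temperature; remaining NADPH was read by diaphorase/resazurin fluorescence.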
rTrxR1 inhibitor – blocks rat thioredoxin reductase 1; recombinant rTrxR1, NADPH fluorescence consumption, selenite substrate; Potency, µM (highest dose often 114 µM), inactives show at the top dose activity change, negative = inhibition, usual class: inhibitors; 1% of 390,000 active; also: nearly all actives have a fitted effect of over 65% in size
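Rat TrxR1 (90 nM in the dispensed reagent) was pre-reduced with 400 uM NADPH for 5 min at room temperature, then incubated with compound for 15 min. After 400 uM selenite was added, NADPH fluorescence (Ex 340/Em 450 nm) was followed for 8 min.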
RGS4 inhibitor – inhibitors of human regulator of G protein signaling 4; P49798; Transcreener GDP fluorescence polarization, RGS4-accelerated GTP hydrolysis; Potency, µM (doses to about 114 µM), for the others: at the top dose activity change, negative = inhibition, most hits filed as inhibitors; 0.039% of 390,000 active; also: nearly all actives have a fitted effect of over 75% in size
Target sequence (P49798 whole entry, looked up): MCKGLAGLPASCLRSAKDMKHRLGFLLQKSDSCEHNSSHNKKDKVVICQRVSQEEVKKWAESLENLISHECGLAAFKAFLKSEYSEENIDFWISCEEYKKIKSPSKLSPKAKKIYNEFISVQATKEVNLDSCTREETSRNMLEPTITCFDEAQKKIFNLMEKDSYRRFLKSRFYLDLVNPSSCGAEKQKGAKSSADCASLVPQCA
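MLSMR compounds (23 nl, pin-transferred) preincubated 10 min at room temperature with a 500nM (2x) first reagent, then RGS4 at 900nM (2x) plus Transcreener GDP mix added; fluorescence polarization (620/688 nm) read before and after 90 min at 30 °C.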
Eya2 inh – Eya2 (human) phosphatase inhibition | Potency, µM (highest dose often 76.9 µM), for the others: at the highest dose activity, negative = inhibition, actives largely listed as inhibitors | 0.006% of 330,000 active | recombinant Eya2, OMFP fluorescence dephosphorylation (OMFP is methylfluorescein phosphate) | O00167
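Eya2 (0.2 uM) preincubated 10 min at ambient with compound, then OMFP substrate added at 50 uM; 10 min reaction in 50 mM HEPES pH 7.5, 50 mM NaCl, 5 uM MgCl2, 0.05% BSA, 1 mM DTT. Fluorescence read at Ex 485/Em 525 nm.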
An asterisk follows results filed as active; i = inactive; ? = inconclusive; . = no result shown; [ ] = dose if it differs, or a comment. An excerpt weighted towards active compounds, which were near 1.1% of everything screened. Calls follow the shape of the dose curve; as a rule, active = well fitted curve in the direction sought with a large enough effect; inconclusive = small, poorly fitted or top-dose-only effect, or another doubt; inactive = no such curve, though single readings can be large; an effect the other way counts as inactive or inconclusive. % is scaled to controls: 0 for no effect and ±100 for the full control effect; potency is read from the fitted curve at half-maximal effect.

SMILES	TrxR1 substrate	mIDH1 inhibitor	rTrxR1 inhibitor	RGS4 inhibitor	Eya2 inh
CC(=O)Nc1cccc(NC(=O)c2ccc(S(=O)(=O)NCc3ccco3)cc2)c1	.	-3.6%	.	.	.
COc1ccc(CNC(=O)CC2N=C3c4ccccc4N=C(SCC(=O)Nc4ccc(N(C)C)cc4)N3C2=O)cc1 (stereo unspecified)	4.3%[57.1 µM]	1.4%	19.4%[57.1 µM]	-28.9%	.
Cc1nnc(NC(=O)c2nc(SCc3ccccc3F)ncc2Cl)s1	-4.0%	7.0%	10.4%	-23.1%	.
CCN(CC(=O)Nc1cc(Cl)ccc1C)C(=O)C1COc2ccccc2O1 (stereo unspecified)	0.2%	-0.8%	50.1µM*	-18.5%	3.9%
O=C(c1cc2cc(Cl)ccc2[nH]1)N1CCN(C(=O)c2ccco2)CC1	5.0%	6.6%	50.1µM*	?	-5.6%
O=C1/C(=C/c2ccncc2)SC(=S)N1Nc1ccccc1	-7.1%[57.1 µM]	-22.6%	4.47µM*	?	?
CN(C)S(=O)(=O)c1cccc(N=C2NN=C(c3ccccc3)CS2)c1	-18.5%	39.8µM*	-10.7%	-31.4%	-15.6%
NNC(=O)Cn1c(-c2ccccc2)cc2ccccc21	10.9%[57.1 µM]	3.9%	7.3%[57.1 µM]	1.9%	12.2%
O=C(c1ccc(-c2ccc([N+](=O)[O-])cc2)o1)N1CCCCC1	-1.8%	0.7%	?	-52.9%	-15.2%
CCSc1nnc(NC(=O)c2nc(S(=O)(=O)Cc3ccc(F)cc3)ncc2Cl)s1	-1.0%	9.4%	25.1µM*	-49.9%	-19.1%
COc1cccc(CN(C)CC(=O)NC(=O)NCc2ccccc2)c1	-13.7%	-0.2%	-17.3%	18.2%	4.9%
COc1ccc(CN(C(=O)/C=C/c2ccco2)C2CCS(=O)(=O)C2)cc1OC (stereo unspecified)	-12.4%	1.0%	15.8µM*	-31.6%[56.9 µM]	-2.8%
Cn1cc(CCNC(=O)CC2C(=O)NCCN2Cc2cccc(Oc3ccccc3)c2)cn1 (stereo unspecified)	17.2%	7.5%	25.1µM*	-9.9%	-0.1%
O=C1CC(Nc2ccc(N3CCOCC3)cc2)C(=O)N1c1ccccc1F (stereo unspecified)	2.3%	2.1%	79.4µM*	-5.2%	-12.0%
O=C(c1ccccc1NS(=O)(=O)c1ccccc1)N1CCCCCC1	-3.7%	3.4%	-8.5%[57.1 µM]	-10.2%	-15.3%
COC(=O)c1ccc(N(C(=O)CNC(=O)c2ccco2)C(C(=O)NCC2CCCO2)c2ccc(OC)c(OC)c2)cc1 (stereo unspecified)	10.2%[57.1 µM]	21.8%	15.1%[57.1 µM]	16.7%	-1.9%
COc1ccc(N2CCN(C(c3cccs3)C(C)NC(=O)c3ccc4c(c3)OCO4)CC2)cc1 (stereo unspecified)	2.8%	-7.6%	34.8%	-9.6%	-8.2%
COc1ccc(C(C)=O)cc1COc1ccccc1[N+](=O)[O-]	-10.8%	-9.9%	35.5µM*	-7.1%	-6.5%
Cc1ccc(/C=C/C(=O)N2CCc3ccccc32)o1	-4.7%	-0.8%	3.16µM*	?	-2.8%
O=[N+]([O-])c1ccc(O/N=[N+](\[O-])N2CCN(c3ncccn3)CC2)c([N+](=O)[O-])c1	9.6%[0.457 µM]	.	14.1µM*	.	.
COc1ccc(C(=O)CCN2CCCCCC2)cc1	6.5%	2.2%	0.794µM*	?	-8.3%
COc1ccc(N2C(=O)C(Cl)=C(Nc3ccc(OC)cc3OC)C2=O)cc1	4.3%[57.1 µM]	6.5%	4.5%[57.1 µM]	6.7%	-12.0%
COc1cccc(Oc2nnnn2-c2ccccc2)c1	0.4%	2.8%	5.6%	2.3%	10.9%
COc1ccc(C(C)=O)cc1COC(=O)c1ccc2ccccc2n1	-6.9%	-6.2%	-13.8%	-37.9%	-13.3%
COc1ccc(C(=O)/C=C/C(=O)N(CC(=O)NC2CCCCC2)CC2CCCO2)c(O)c1 (stereo unspecified)	-14.4%	-3.9%	1.26µM*	?	-3.9%
SMILES	TrxR1 substrate	mIDH1 inhibitor	rTrxR1 inhibitor	RGS4 inhibitor	Eya2 inh
CC(=O)N1CCc2[nH]c3ccc(C)cc3c2C1	2.2%	-4.8%	-13.7%	-7.7%	3.1%
O=C1c2oc3ccccc3c(=O)c2C(c2cccc(O)c2)N1CCCN1CCOCC1 (stereo unspecified)	4.2%	4.8%	44.7µM*	-26.5%	-10.0%
COc1cc(Nc2ccccc2Cl)c([N+](=O)[O-])nc1[N+](=O)[O-]	-4.0%[57.1 µM]	17.8%	0.398µM*	-0.9%	24.8%
CC(C)C[C@@H](C)C(=O)N(Cc1ccccc1)c1ccccc1	-3.4%[57.1 µM]	12.2%	6.1%[57.1 µM]	-17.5%	-18.0%
COc1ccccc1N1CCN(C(=O)/C=C/c2ccco2)CC1	-7.4%	5.0%	39.8µM*	-13.6%	-1.2%
O=C(COC(=O)CNC(=O)c1ccc(Cl)c([N+](=O)[O-])c1)NCC1CCCO1 (stereo unspecified)	-0.7%	-6.9%	20.2%	-22.6%	1.7%
CCOC(=O)C(=CNc1cccnc1Oc1ccc(C)c2c1CCC2)C(=O)OCC	-23.0%[57.1 µM]	6.2%	11.2%[57.1 µM]	-14.1%	8.9%
Oc1ccc(C[C@H]2CNC(=S)N2CC2CCCN2C[C@H](Cc2ccc(O)cc2)N2C[C@H](Cc3ccccc3)N(CCc3ccccc3)C2=S)cc1 (stereo partly specified)	7.7%	-7.1%	34.5%	2.1%	.
O=[N+]([O-])c1ccc(O/N=[N+](\[O-])N2CCN(c3ccccc3)CC2)c([N+](=O)[O-])c1	-6.5%	.	31.6µM*	.	.
COc1ccc(N(C(=O)c2snc(C(N)=O)c2N)C(C(=O)NC2CCCC2)c2ccco2)c(OC)c1 (stereo unspecified)	7.8%[57.1 µM]	-21.9%	17.7%[57.1 µM]	-4.0%	-8.0%
O=c1[nH]c(=O)n(CCO)c2nnn(Cc3ccccc3)c12	-1.0%	3.0%	-1.6%	-41.4%	9.4%
CCn1cc(C(=O)NCc2ccccc2Cl)c(=O)c2cc(S(=O)(=O)N3CCCCC3)ccc21	10.0%	-5.1%	30.6%	-10.9%	.
Cc1[nH]n(-c2ncc(-c3ccc(Cl)cc3)s2)c(=O)c1C(c1ccc(Cl)cc1)C(C#N)C#N (stereo unspecified)	-7.7%	?	11.2µM*	-46.7%	1.4%
Cc1c(S(=O)(=O)c2ccccn2)c(N)n(Cc2ccccc2)c1C	1.9%[57.1 µM]	10.7%	11.2µM*	-14.9%	-0.4%
COCCNC(=O)C(c1ccc(C)o1)N(C(=O)c1snc(C(N)=O)c1N)c1ccc(C)cc1 (stereo unspecified)	13.6%	-9.0%	3.8%	-3.1%	5.7%
O=C(Nc1nc2c(s1)CCCC2)Oc1ccccc1	9.0%[57.1 µM]	1.7%	11.8%[57.1 µM]	-7.3%	-20.5%
CCOC(=O)c1c(C)oc2c1c(C(c1ccccc1)N1CCOCC1)c(O)c1ccccc12 (stereo unspecified)	2.2%[57.1 µM]	0.6%	-18.1%[57.1 µM]	-11.6%	-7.5%
CC(S(=O)(=O)c1ccccc1)S(=O)(=O)c1ccccc1	.	-1.4%	.	.	.
Cc1cccc(-n2nnnc2S(C)(=O)=O)c1	-6.4%[57.1 µM]	3.0%	1.78µM*	-12.5%	.
C#CCOCCOCCOCCNc1nc(N2CCN(C(=O)[C@H](CCCCN)n3cc(CN)nn3)CC2)nc(N2CCN(C(=O)[C@H](CCCCN)n3cc([C@@H](N)[C@H](C)CC)nn3)CC2)n1	12.3%	9.8%	44.7µM*	-14.0%	1.7%
CC(NC(=O)C1=Cc2ccccc2OC1)c1ccccc1 (stereo unspecified)	0.4%[57.1 µM]	-0.2%	8.1%[57.1 µM]	3.3%	.
